# The panel holds about 83,000 compounds, 20% with a hit somewhere; the sample as a whole holds those more often.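 Compound tested at a single concentration for 48 hours in 96-well plates; a percent growth value below 10 was scored as active.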 A number with no mark means an inactive call. Calls of active or inactive are those of the source.
# Assays:
# Test in all cases: NCI-60 one-dose screen, 48 h (100 = growth as untreated, 0 = no growth, -100 = all killed)
# Details in all cases: 10 µM unless noted
# NCI-H23 lung = test system: NCI-H23 lung
# NCI-H226 lung = test system: NCI-H226 lung
# NCI-H322M lung = test system: NCI-H322M lung
# HOP-62 NSCLC = test system: HOP-62 NSCLC
# NCI-H460 lung = test system: NCI-H460 lung
# HOP-92 NSCLC = test system: HOP-92 NSCLC
# NCI-H522 lung = test system: NCI-H522 lung
# A549/ATCC NSCLC = test system: A549/ATCC NSCLC
# 786-0 renal = test system: 786-0 renal
# COLO 205 colon = test system: COLO 205 colon
# DU-145 prostate = test system: DU-145 prostate
# K-562 leukemia = test system: K-562 leukemia
# MALME-3M melanoma = test system: MALME-3M melanoma
# MDA-MB-231 breast = test system: MDA-MB-231 breast
# RXF 393 renal = test system: RXF 393 renal
# SF-268 CNS = test system: SF-268 CNS
# SF-295 CNS = test system: SF-295 CNS
# SF-539 CNS = test system: SF-539 CNS
# UACC-257 melanoma = test system: UACC-257 melanoma
# M14 melanoma = test system: M14 melanoma
SMILES,growth (NCI-H23 lung),growth (NCI-H226 lung),growth (NCI-H322M lung),growth (HOP-62 NSCLC),growth (NCI-H460 lung),growth (HOP-92 NSCLC),growth (NCI-H522 lung),growth (A549/ATCC NSCLC),growth (786-0 renal),growth (COLO 205 colon),growth (DU-145 prostate),growth (K-562 leukemia),growth (MALME-3M melanoma),growth (MDA-MB-231 breast),growth (RXF 393 renal),growth (SF-268 CNS),growth (SF-295 CNS),growth (SF-539 CNS),growth (UACC-257 melanoma),growth (M14 melanoma)
O=C(Cc1ccccc1Nc1c(Cl)cccc1Cl)NN1C(=O)/C(=C/c2ccc(Br)cc2)SC1=S,97.5%,95.6%,98.7%,104%,104%,103%,93.9%,99.5%,98.9%,105%,109%,100%,100%,103%,111%,96.8%,101%,93.6%,103%,103%
O=C1CC(=NCC(=O)n2c(-c3ccccc3)nc3ccccc32)NN1,91.8%,90.2%,103%,89%,100%,99.5%,84.5%,114%,107%,111%,115%,111%,111%,90.1%,110%,102%,101%,99.4%,120%,104%
O=C1NC(=Nc2ccc(O)cc2)S/C1=C\c1cccc(Cl)c1,88.2%,102%,83.7%,76.1%,86.3%,72.5%,76.3%,54.9%,67.1%,102%,84.5%,21.9%,88.7%,96.2%,75.1%,74.1%,69.1%,68.6%,95.9%,56.7%
COc1ccc(/C=N/C2=C(C#N)C(c3ccc(N(C)C)cc3)c3ccc4ccccc4c3O2)cc1 (stereo not given),79.2%,44.6%,89.1%,57.4%,40.7%,65.4%,26.1%,64.9%,83.1%,101%,81.5%,14.7%,72%,52.5%,67.2%,63.1%,39.1%,51.8%,79.3%,44%
O=C1c2cccc3cccc(c23)C(=O)N1CCCCCN1CCN(CCCCCOc2ccc(-c3nc4ccc(N5CCOCC5)cc4[nH]3)cc2)CC1,98.9%,78.9%,103%,97.4%,27.5%,49.2%,73.7%,21.3%,109%,96.5%,97.4%,19.6%,82.6%,108%,-11.5% (active),136%,16.3%,54.4%,56.3%,50.6%
CC1=C[C@H]2c3c(c(O)c(O)c4oc(-c5ccccc5)cc(=O)c34)[C@H](c3cc(O)c(O)c4oc(-c5ccccc5)cc(=O)c34)[C@H]2C(C)(C)C1,-14.4% (active),-3.14% (active),6.91% (active),-2.06% (active),-31.8% (active),-10% (active),-12.7% (active),2.87% (active),-22.8% (active),4.64% (active),9.89% (active),2.82% (active),-12.8% (active),5.31% (active),-26.6% (active),5.26% (active),-18.2% (active),-10.5% (active),12.8%,-28.1% (active)
COc1cc(C2CC(=O)c3ccccc3N2)cc(OC)c1OC (stereo not given),95.7%,82.6%,102%,97.6%,101%,92.2%,54%,84.6%,102%,113%,117%,97.6%,93.7%,86.9%,102%,104%,91.7%,102%,87.1%,103%
COc1ccc(/C=C(\C#N)C(=O)Nc2cccc(Nc3nc(SC)nc(-c4cccc([N+](=O)[O-])c4)c3C#N)c2)cc1OC,88.5%,91.8%,100%,91.3%,100%,111%,97.2%,103%,106%,112%,107%,77.9%,97%,68.9%,110%,103%,97.2%,93.4%,103%,91.5%
COc1cc(-c2nn(C)nc2-c2cc3ccccc3s2)cc(OC)c1OC,30.4%,55.5%,44.9%,32.7%,13%,64.9%,0.184% (active),23.3%,36.8%,-14.5% (active),20.1%,8.42% (active),76.1%,37.7%,35.3%,39.8%,9.39% (active),-9.68% (active),54.7%,10.9%
COc1cc(/C=C/c2cc(/C=C/c3ccc(O)c(OC)c3)n(-c3c(Cl)cccc3Cl)c(=O)n2)ccc1O,29%,48.8%,72.7%,50.6%,70.8%,78.7%,9.89% (active),44.1%,29.7%,71.8%,28.7%,9.21% (active),58.8%,29%,-11.8% (active),19.9%,75.4%,3.35% (active),41.1%,7.71% (active)
COc1ccc(-n2nc(C)c3c(Nc4ccc(NC(=O)Nc5ccc(Cl)c(C(F)(F)F)c5)cc4)ncnc32)cc1,-7.74% (active),10.7%,9.35% (active),-15.3% (active),0.651% (active),-18.9% (active),-18.4% (active),6.97% (active),-25.5% (active),-23.6% (active),23.8%,5.84% (active),-27.5% (active),-25% (active),-35.7% (active),17.7%,-39.7% (active),-5.4% (active),-16.6% (active),-26.9% (active)
Cc1cc(C)nc(SC2=C(Nc3cccc(Cl)c3C)C(=O)N(Cc3ccccc3)C2=O)n1,58.9% [30 µM],69.2% [30 µM],63.5% [30 µM],73% [30 µM],44% [30 µM],14.4% [30 µM],51.3% [30 µM],27.3% [30 µM],61.8% [30 µM],70.3% [30 µM],70.7% [30 µM],45.4% [30 µM],58% [30 µM],51.6% [30 µM],43.3% [30 µM],72% [30 µM],-5.72% [30 µM] (active),50.5% [30 µM],72.3% [30 µM],63.1% [30 µM]
FC(F)(F)c1nc2c(NCc3ccc(-c4ccccc4)cc3)cccc2[nH]1,80.8%,79%,85.8%,106%,44.8%,62%,50.8%,55.5%,85%,90.3%,81.2%,6.87% (active),71.4%,57.7%,85.7%,76.5%,88.9%,81.3%,87.7%,90.1%
COc1ccc(NC2=C(Sc3nc(C)cc(C)n3)C(=O)N(Cc3ccccc3)C2=O)cc1Cl,84.5% [30 µM],79.9% [30 µM],111% [30 µM],96.3% [30 µM],60.7% [30 µM],26.9% [30 µM],85.7% [30 µM],74.3% [30 µM],80.4% [30 µM],110% [30 µM],113% [30 µM],69.7% [30 µM],95.4% [30 µM],85.4% [30 µM],50.8% [30 µM],57.8% [30 µM],39.6% [30 µM],101% [30 µM],43.9% [30 µM],95.9% [30 µM]
Nc1n[nH]c2cc(F)c([C@@H]3Nc4ccc5[nH]ncc5c4[C@H]4C5CCC(C5)[C@@H]34)cc12 (stereo not given in full),26.4%,15%,54.7%,26.1%,-11.2% (active),45.7%,-19% (active),8.81% (active),25.4%,-26.9% (active),-7.54% (active),11.5%,73%,35.8%,54.2%,9.83% (active),6.25% (active),-31% (active),53.1%,-1.74% (active)
